The structures appear in SMILES notation. Hit rate of the full screen: of about 320,000 compounds, about 2,100 (0.66%) were called active. About 53% were inconclusive and are not listed. Calls come from the whole dose curve; as a rule, active = well fitted inhibition curve with a large enough effect in the signal ratio, with a control signal flat (not every such curve was filed as active); inconclusive = small, poorly fitted or top-dose-only effect, or effect the other way, or a change in a side signal; inactive = flat fitted curve, though single readings scatter; the % refers to the signal ratio. This excerpt belongs to a sample that is enriched for actives.
Potency is the fitted concentration of half-maximal effect.

A short description of this test: qHTS Assay for Lipid Storage Modulators in Drosophila S3 Cells.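 For cell number change: cells counted by Cell Tracker Red CMTPX staining in the red channel.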 For lipid storage change, negative = inhibition: % is set by controls: 0 for no effect and ±100 for the full control effect. Particulars: BODIPY lipid droplet fluorescence, 18-24 h, cells fed with added oleic acid; cell number change: measured here: cell count max response; series mostly up to 46.1 µM; lipid storage change, negative = inhibition: at the top concentration. Summed up:
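Laser-scanning cytometry quantifies lipid droplet accumulation (500–530 nm total intensity; droplet/cell object ratio) in oleic acid-fed (400 uM added) Drosophila S3 cells treated with a concentration series. 20 uM Triacsin C defined 100% inhibition.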
(Quantitative high-throughput screening tests each substance at several concentrations.)
Take `CCCCC(O)(CCCC)C(=O)NN(C(=O)OCC)c1ccccc1`: the “lipid storage change, negative = inhibition” value is -7.04% (inactive) and the cell number change is 11.1%. In the same order, the values of `CC[C@H](C)NC(=O)CCCCCn1c(=S)[nH]c2c([nH]c3ccc(OC)cc32)c1=O` are -12.6% (inactive) and -11.2%. The matching figures for `CN1CCN(c2nc(C(N)=O)cc(-c3ccccc3)n2)CC1`: 5.39% (inactive) and -10.6%.

For the compound `COC(=O)c1ccc(COC(=O)Cc2n[nH]c(=O)c3ccccc23)cc1`, the compound was classed as inactive.

As to `COc1ccc([N+](=O)[O-])cc1NC(=O)CSCc1ccccc1`, the “lipid storage change, negative = inhibition” value is 2.02% (inactive) and the cell number change turned out to be -5.97%. With `COCCNS(=O)(=O)c1ccc(F)c(OC)c1`, the Potency is 20.6 µM (active) and the cell number change was 2.25%.

In the case of `COCC(=O)Nc1ccc(Br)c(C)c1`, the cell number change turned out to be 9.41% and the lipid storage change, negative = inhibition is 14.1% [at 9.22 µM] (inactive).

With `Cc1ccc2cc(CCNC(=O)c3ccc(S(=O)(=O)N4CCCCC4)cc3)c(=O)[nH]c2c1`, the cell number change is 17.8% and the lipid storage change, negative = inhibition is 20.6% [at 9.22 µM] (inactive).

Consider `Cc1cc(Cl)ccc1NC(=S)NCC(C)C`, for which the “lipid storage change, negative = inhibition” value is 4.75% (inactive) and the cell number change is -2.85%. Take `Cc1ccc(OCC(=O)NNC(=O)c2cccnc2)cc1C`: the “lipid storage change, negative = inhibition” value was -5.08% (inactive) and the cell number change was determined as 0.125%. In the same order, the values of `COc1ccccc1Nc1nnc(SCC(=O)NC2CC2)s1` are 2.29% (inactive) and -14.3%. In the same order, the values of `CCCC(=O)Nc1cc(C(=O)O)ccc1Sc1ccccc1` are -8.07% (inactive) and -3.48%. The matching figures for `CC(=O)NCCNC(=O)c1ccc(-n2c(C)ccc2C)cc1`: 6.73% (inactive) and -0.679%. Take `N#C/C(=C\c1ccc(OCc2ccccc2)cc1)C(=O)Nc1ccc(C(=O)O)cc1`: the Potency is 20.6 µM (active) and the cell number change was 12.2%. For `CC1=C(C(=O)Nc2ccccc2)C(c2cccs2)NC(=O)N1` (centres undefined), the “lipid storage change, negative = inhibition” value is 5.69% (inactive) and the cell number change came to -4.1%. Turning to `Cc1cc(C)n(CC(=O)NC2CCCc3c2cnn3-c2ccc(C)c(C)c2)n1` (centres undefined), the Potency was 16.4 µM (active) and the cell number change is -23%. With `S=c1nc(C2CC2)n(-c2ccccc2)[nH]1`, the “lipid storage change, negative = inhibition” value is -13.7% (inactive) and the cell number change worked out at 6.79%. As for `CC(=O)Nc1cccc(C(=O)NC(C)c2ccc(-n3ccnc3)cc2)c1` (centres undefined), the compound was called inactive. Regarding `COC(=O)CNC(=O)C1CCC(CNS(=O)(=O)c2cccc3nsnc23)CC1` (centres undefined), the “lipid storage change, negative = inhibition” value is 20.8% (inactive) and the cell number change is -18.8%. In the same order, the values of `O=C(COC(=O)c1ccc([N+](=O)[O-])o1)Nc1nc2ccccc2s1` are -1.77% (inactive) and -3.3%. As for `COCCNC(=O)Cn1nc(C(F)(F)F)c(Cl)c1C`, the result was inactive and the cell number change was found to be -6.82%. `CNC(=O)NC(=O)COc1ccc2oc3c(c2c1)CCCC3`: the Potency is 0.58 µM (active) and the cell number change is 18.9%. Turning to `COc1ccc(CCNc2nc(-c3cccnc3)nc3ccccc23)cc1OC`, the Potency is 9.2 µM (active) and the cell number change is 0.794%. Take `CCOC(=O)Cc1csc(NC(=S)NC(=O)c2cc(OC)c(OC)c(OC)c2)n1`: the “lipid storage change, negative = inhibition” value was -6.87% (inactive) and the cell number change came to -1.2%.

Turning to `NC(=O)c1ccsc1NC(=O)COC(=O)COc1ccccc1F`, the call was inactive and the cell number change was determined as -3.04%. In the same order, the values of `COC(=O)c1cc(OC)c(OC)c(OC)c1N` are “inactive” and 7.54%. In the case of `CSS(=O)(=O)c1cccc2cccnc12`, the Potency was 2.59 µM (active) and the cell number change is -61.8%.

Regarding `CSc1sc(C(=O)OC(C)C)c2c1C(=O)CC(C)(C)C2`, the result was inactive and the cell number change is -5.28%.

Turning to `CCOc1ccc(CCNC(=O)C2CCCN(S(=O)(=O)N3CCOCC3)C2)cc1OCC` (centres undefined), the “lipid storage change, negative = inhibition” value was -4.66% (inactive) and the cell number change is 0.288%. The matching figures for `Cc1nn(CC(=O)OCC(=O)Nc2c(C(C)C)cccc2C(C)C)c(C)c1[N+](=O)[O-]`: -9.28% (inactive) and 13.1%. `CC(C)CCNC(=O)C1CCC(=O)N1CCc1ccccc1` (centres undefined): the “lipid storage change, negative = inhibition” value is 1.46% (inactive) and the cell number change is 19.8%. As for `Cc1ccc(SCc2cc(=O)n3ccsc3n2)c(C)c1`, the “lipid storage change, negative = inhibition” value is 5.57% (inactive) and the cell number change was -12.5%. With `CCOC(=O)C(NC(=O)CC)(Nc1ccccc1)C(F)(F)F` (centres undefined), the “lipid storage change, negative = inhibition” value is -8.39% (inactive) and the cell number change was -9.13%.

As for `COc1ccc(/C=N/OCC(=O)N2CC3(C)CC2CC(C)(C)C3)cc1` (centres undefined), the “lipid storage change, negative = inhibition” value was 0.198% (inactive) and the cell number change is 10.1%. In the same order, the values of `O=C(O)c1ccc(-c2nnc(-c3ccccc3)o2)cc1` are 9.84% (inactive) and 25.5%. The matching figures for `CC(=O)NC(c1cccs1)c1cc(Br)c2cccnc2c1O` (centres undefined): 10.4% (inactive) and 16.4%. Turning to `O=C(Nc1ccc(-n2cc(Cl)cn2)cc1)c1ccncc1`, the “lipid storage change, negative = inhibition” value was -2.29% (inactive) and the cell number change was 13%. In the case of `Cn1nnnc1SCC(=O)Nc1ccccc1Br`, the “lipid storage change, negative = inhibition” value is -11.7% (inactive) and the cell number change was -3.35%. For `COc1ccc(C(=O)/C=C/c2ccccc2)c(OC)c1`, the “lipid storage change, negative = inhibition” value is -0.419% (inactive) and the cell number change was determined as 16.5%. For the compound `Cc1nc2cc(Nc3nnc(-c4ccccc4)c4ccccc34)ccc2n1C`, the Potency was 11.6 µM (active) and the cell number change is -29.7%. `O=C(O)c1ccccc1C(=O)N1CCN(C(=O)c2ccccc2Cl)CC1`: the “lipid storage change, negative = inhibition” value is 2.44% (inactive) and the cell number change stood at 18.7%. In the same order, the values of `O=S(=O)(NCC(c1ccco1)N1CCN(c2ccccc2)CC1)c1ccc(F)cc1` (centres undefined) are 8.16% (inactive) and 9.35%. In the same order, the values of `COCCCn1c(C)nnc1-c1cnn(-c2ccccc2)c1N` are 10.4% (inactive) and 22.6%. For `NC(=O)CN1CCN(C2CC(=O)N(CCc3ccccc3)C2=O)CC1` (centres undefined), the “lipid storage change, negative = inhibition” value was -0.508% (inactive) and the cell number change is 2.77%. The matching figures for `O=C1Cc2ccccc2N1c1ccccc1`: 8.9% (inactive) and 11.5%. The matching figures for `CC(=O)c1sc2nsc(SCCN3CCCCC3)c2c1N`: -3.85% (inactive) and 1.58%. In the same order, the values of `Nn1cc(-c2ccccc2)nc1SCC(=O)NCCN1C(=O)CSC1=O` are 3.23% (inactive) and -20.3%. With `CC1CC(C)CN(CCCNC(=O)C2CCCN(c3nnc(N4CCCC4=O)s3)C2)C1` (centres undefined), the “lipid storage change, negative = inhibition” value is -2.92% (inactive) and the cell number change is 2.76%.
